# From PubChem
# Sampled rows, rich in hits. Any-hit rate of the full collection: about 4%.
# TRHR ag: TRH receptor (human) agonism. 360,000 compounds, 0.18% hits. activation, % at 2 µM. TRHR cells, calcium flux fluo-8, FDSS agonist mode. P34981; also: 0% is about no effect
# Target sequence (P34981 whole entry, looked up): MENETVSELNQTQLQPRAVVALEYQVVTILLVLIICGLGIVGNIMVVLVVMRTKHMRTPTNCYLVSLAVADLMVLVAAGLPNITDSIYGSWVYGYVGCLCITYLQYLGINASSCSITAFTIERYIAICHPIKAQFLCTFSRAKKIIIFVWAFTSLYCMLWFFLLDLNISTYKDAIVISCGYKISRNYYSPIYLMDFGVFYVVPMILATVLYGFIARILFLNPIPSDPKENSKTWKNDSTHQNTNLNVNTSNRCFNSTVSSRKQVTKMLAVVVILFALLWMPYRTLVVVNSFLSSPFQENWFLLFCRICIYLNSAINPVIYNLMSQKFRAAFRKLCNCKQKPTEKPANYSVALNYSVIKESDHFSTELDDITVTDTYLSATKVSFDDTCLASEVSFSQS
#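 Agonist-mode FDSS calcium read (Ex 480/Em 530, 1 s cycles) in 1536-well TRHR cells with fluo-8 dye, after 10-cycle baseline and 23 nL compound addition; TRH at EC20 (10 nM final) added afterwards for the enhancer phase.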
# GRP78 ERSR act: induces the endoplasmic reticulum stress response in human glioma cells. AID 602332. U87-MG GRP78 promoter luciferase reporter, 16 h. 420,000 compounds, 0.02% hits. Potency, µM, without a hit: top-dose activation, hits mostly activators; active = well fitted activation curve with a large enough effect; also: potency is read from the fitted curve at half-maximal effect; series mostly up to about 76 µM; % of control where 0% means no effect; nearly all actives have a fitted effect of over 35% in size
#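 ERSR induction read as luciferase luminescence (Bright-Glo, 10 min at room temperature) in stably transfected human U87-MG glioma cells exposed to compounds for 16 h, using GRP78 as sensor.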
# D1 antag: blocks dopamine activation of the human D1 receptor; 360,000 compounds, 3.2% hits; P21728; activity change, negative = inhibition, % at 10 µM; AID 504652; HEK293 TREx D1 cells, calcium flux, dopamine EC80; stronger effect = lower value; in the data active = activity change below about -30%; also: % is scaled to controls: 0 for no effect and ±100 for the full control effect
#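 Tetracycline-induced HEK293 Trex D1 cells, force-coupled to calcium, dye-loaded; compounds added and read 180 s, then EC80 dopamine added and calcium flux tracked kinetically another 180 s.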
# D1 ag: human D1 receptor agonism; P21728; activation, % at 2 µM; 360,000 compounds, 1% hits; HEK293 T-REx D1 cells, calcium flux, agonist mode; AID 504660; also: 0% is about no effect
#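 Agonism was scored from calcium flux recorded over 180 s (1 read/s) after pintool compound addition, following a 10-cycle baseline. Cells were inducible force-coupled HEK293 TREx D1, plated overnight at 30 C and loaded with no-wash calcium dye.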
# TRHR PAM: allosterically enhances the human TRH receptor. P34981. TRHR cells, fluo-8 calcium fluorescence, EC20 TRH enhancement. enhancement, % at 2 µM. 360,000 compounds, 0.66% hits. AID 493056; in the data active = enhancement above about 30%; also: 0% is about no effect
#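 TRHR-expressing cells loaded with fluo-8 calcium dye were read kinetically (ex 480/em 530) during compound addition, then stimulated with an EC20 of TRH (10 nM final). Enhancement of the Gq-mediated intracellular calcium response was scored.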
# D1 PAM: human D1 dopamine receptor positive modulation; potentiation, % at 10 µM; P21728; HEK293 TREx D1 cells, calcium flux, dopamine EC20 potentiation; 360,000 compounds, 0.036% hits; in the data active = potentiation above about 30%; also: 0% is about no effect
# * = called active by the depositor; · = not tested or not shown. Rule as the data show it, unless noted: active = activation above about 30%; inactive = the rest.
SMILES,TRHR ag,GRP78 ERSR act,D1 antag,D1 ag,TRHR PAM,D1 PAM
COC(=O)c1cnc(Oc2ccc(NC(=O)NC(=O)c3c(OC)cccc3OC)cc2)cc1C(F)(F)F,1.7,-5.4%,-54.4*,2.4,3.4,-10.9
Cc1ccc(-c2cc(C(=O)N3CCCc4ccccc43)c3ccccc3n2)cc1,0.7,-0.5%,25.3,1.4,-13.0,6.0
CCOc1cccc2sc(N(CCCN(C)C)C(=O)c3ccc(S(=O)(=O)N(CC)Cc4ccccc4)cc3)nc12,1.1,-9.5%,-45.2*,33.3*,0.8,-1.9
COc1ccc(-c2cn3c(n2)sc2cc(C(=O)NCC(C)c4ccccc4)ccc23)cc1 (configuration not stated),-0.2,2.8%,11.6,2.1,-4.0,-3.0
Cc1ccc(-c2c(C#N)c(N)n3c(nc4ccccc43)c2C#N)cc1,4.0,-5.3%,-39.4*,23.1,-6.2,-15.1
CN(C)C(=O)c1cccc(-c2csc(N3CCC(C(N)=O)CC3)n2)c1,-0.4,-0.6%,6.5,9.2,8.4,5.1
Cc1cc2nc(-c3ccc(NC(=O)C(C)C)cc3)oc2cc1C,0.3,1.1%,-32.8*,1.3,-2.5,-2.4
Cc1ccc(Nc2nnc(-c3ccc(C)c(S(=O)(=O)N4CCN(C)CC4)c3)c3ccccc23)cc1,-0.3,-0.3%,-24.3,-2.2,-0.9,-3.6
CN(Cc1cnc2ccccn12)C(=O)c1cc(NC(=O)c2ccccc2)cc2ncn(C3CCCC3)c12,·,-0.6%,·,·,·,·
Cc1ccccc1CC1(CO)CCCN(Cc2c(C)nn(C)c2Cl)C1 (configuration not stated),-0.5,-1.4%,-32.8*,16.6,-2.5,-5.0
COc1ccc(NC(=S)N2CCN(S(=O)(=O)c3ccccc3)CC2)cc1OC,0.8,-1.5%,1.1,5.7,1.1,1.1
COC(=O)NNC(=O)c1ccccc1OC,-1.6,-1.5%,-7.2,0.9,-1.1,-4.8
CCOc1ccc(S(=O)(=O)N2CCCC(C(=O)NCc3ccncc3)C2)cc1Cl (configuration not stated),-1.4,-3.6%,-31.4*,13.3,7.2,-3.9
CC(C)COc1ccc(C(=O)Nc2ccc(NC(=O)c3ccco3)cc2)cc1,0.4,-4.7%,-34.9*,2.7,-1.2,-1.1
O=C(NCc1cccs1)c1nc(-c2cccs2)no1,-0.1,2.3%,-8.0,0.9,-1.0,-2.3
CCN(C(=O)C(=O)c1c(C)[nH]c2ccccc12)c1ccccc1,·,-1.8%,·,·,·,·
O=C(N/N=C\c1ccc(-c2ccccc2[N+](=O)[O-])o1)C1COc2ccccc2O1 (configuration not stated),0.3,-1.7%,-35.7*,0.7,1.8,-6.3
CCc1sc(-c2cc3ccccc3oc2=O)nc1-c1ccc(C)cc1,·,-1.7%,·,·,·,·
Cc1cc(CSc2ccccc2)ccc1NC(=O)c1ccc(CN2CCOCC2)cc1,1.8,-2.8%,-31.4*,29.6,-5.7,0.8
O=C(NCc1nnnn1-c1ccc(F)cc1)c1cc2ccccc2o1,·,-1.8%,·,·,·,·
COc1ccc(OCC(O)CNC(=O)Nc2cc(F)ccc2C)cc1 (configuration not stated),-0.1,-1.2%,-40.9*,-1.2,2.6,-6.7
CCCN1CCN(CCCNC(=O)c2ccc3c(c2)sc2nc(-c4ccc(C)cc4)cn23)CC1,0.2,2.2%,-30.4*,1.6,0.9,-2.4
COc1ccc(NC(=O)c2cc3c(=O)n(C)c4ccccc4c3s2)cc1Cl,-1.2,-1.5%,-67.9*,0.8,26.0,4.5
CC1CC(C)CN(CCCNC(=O)c2cc3c(=O)[nH]c4ccccc4c3n2C)C1 (configuration not stated),0.3,-1.6%,6.7,0.5,-2.5,-2.8
O=C(Oc1cc(=O)oc2ccccc12)c1ccccc1,0.1,-1.9%,-16.1,-0.2,1.8,2.0
SMILES,TRHR ag,GRP78 ERSR act,D1 antag,D1 ag,TRHR PAM,D1 PAM
O=C(O)C(Cc1ccccc1)n1cccc1 (configuration not stated),0.0,-5.5%,-41.9*,3.2,-1.2,1.3
CC(=O)CSc1ccc(-c2nc3cc(C)c(C)cc3[nH]2)cn1,0.4,-12.6%,10.7,2.3,3.7,-2.9
Cc1ccc(Nc2nc3ccccc3s2)cc1,-0.8,-0.4%,-21.2,12.5,3.1,-4.0
Cc1ccc(-n2nnnc2SCC(=O)Nc2ccc(N3CCN(C)CC3)cc2)c(C)c1,-0.5,-4.8%,-60.5*,13.0,-2.6,-7.1
Cc1cc(C)cc(N(CCC#N)C(=O)CSC2=Nc3ccccc3C3CC=NN23)c1 (configuration not stated),0.5,-2.3%,11.0,3.3,33.6*,-1.3
COc1ccc(C2(O)CCN(CCCCOc3ccccc3)CC2)cc1,0.1,-1.4%,-18.3,36.1*,2.8,-17.1
COc1cccc(C=Nc2ccc(N3CCOCC3)cc2)c1O,-2.3,-1.9%,-7.7,4.2,36.1*,4.5
CCN(CC)CC(=O)Nc1cc(N(C)C)nc2ccccc12,-0.8,-1.3%,7.1,0.4,8.7,-5.6
COc1cc(/C=C2\S/C(=N/S(=O)(=O)Cc3ccccc3)NC2=O)c([N+](=O)[O-])cc1OC,-1.4,-0.6%,-8.5,1.5,-2.4,0.7
O=C(Cc1cccs1)NCCc1ccc(Cl)cc1,-1.6,1.1%,3.0,1.8,-6.0,-11.3
CC1(C)CC(=O)c2c(Cc3ccccc3)noc2C1,0.3,1.2%,-11.5,2.2,31.7*,-2.3
COc1cccc(NC(=S)N(CCCN2CCC(C)CC2)Cc2cccs2)c1,0.0,1.1%,-7.4,4.4,30.3*,0.1
COc1cc2oc3ccccc3c2cc1N(CC(=O)N(C)C)S(=O)(=O)c1ccccc1,1.4,-5.2%,-5.2,1.2,-7.5,-0.5
Cn1c(=O)oc2cc(S(=O)(=O)NCCN3CCN(c4ccccc4F)CC3)ccc21,-0.7,-2.5%,-75.2*,2.4,-10.4,-10.3
CC[n+]1ccnc2ccccc21,·,-8.6%,·,·,·,·
COc1ccc(CCN(C)CCCN2CC(c3ccccc3)CC2=O)cc1OC (configuration not stated),-1.3,-2.3%,-39.3*,1.6,3.3,-6.9
Cc1cc(CNC(=O)c2cccc(OC3CCN(S(=O)(=O)N(C)C)CC3)c2)on1,0.2,-2.3%,-39.3*,9.2,2.5,-9.8
Cc1nnc2sc(SCc3ccccc3)nn2c1=O,0.1,·,6.7,-1.5,33.6*,-6.5
Cc1ccc2nc(CCl)[n+]([O-])c(-c3ccccc3)c2c1,1.1,-1.6%,-38.1*,2.9,5.3,-7.0
COc1ccccc1N(C)S(=O)(=O)c1ccc(C(=O)Nc2ccc3nc(C)sc3c2)cc1,1.2,-4.7%,-44.4*,9.1,1.8,-0.8
